This is a sample that favours compounds with a hit; in the whole collection about 2% have one here.
TDP-43 yeast inh: inhibitors of TDP-43 toxicity in yeast; TDP-43 expressing yeast growth rescue, BacTiter-Glo, 24 h; Potency, µM (series often up to 46.1 µM), for the others: top-dose growth rescue (activation), actives largely listed as activators; hit rate 1.8% among 410,000; also: potency is read from the fitted curve at half-maximal effect; % of control where 0% means no effect; nearly all actives have a fitted effect of over 50% in size
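Cell-based yeast growth screen: TDP-43 expression induced in galactose, inoculum OD600=0.02 after raffinose pregrowth to mid-log. Read-out BacTiter-Glo luminescence at 24 hr, 30 deg C; inhibition of toxicity seen as signal increase.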
Abeta rescue: A-beta toxicity reversal in yeast. yeast expressing A-beta42, growth rescue, OD600, 48 h; response scale: 0% DMSO, 100% iron-clioquinol control. Potency, µM (top dose mostly 46.1 µM), actives largely listed as activators. hit rate 0.063% among 410,000. AID 1347071; also: potency is read from the fitted curve at half-maximal effect; nearly all actives have a fitted effect of over 55% in size
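Growth rescue measured by 600 nm absorbance after 48 h yeast culture at 30 C with compound. Values normalized between DMSO and an equimolar ferric chloride plus clioquinol control.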
aSyn yeast inh: inhibitors of alpha-synuclein toxicity in yeast; Yeast expressing alpha-synuclein, growth rescue, BacTiter-Glo, 24 h; Potency, µM (doses to about 46.1 µM), inactives show top-dose growth rescue (activation), usual class: activators; hit rate 0.14% among 370,000; also: potency is read from the fitted curve at half-maximal effect; % of control where 0% means no effect; nearly all actives have a fitted effect of over 65% in size
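Galactose-induced alpha-syn yeast (OD600=0.02, raffinose-pregrown) + pinned cpd, 24 hr, 30 deg C; growth by BacTiter-Glo luminescence. Growth restoration scores as activation.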
IDH1 R132H inh: inhibitors of human mutant IDH1 R132H. O75874. IDH1-R132H enzyme, NADPH consumption, diaphorase/resazurin fluorescence. Potency, µM (doses to about 76.6 µM), inactives show top-dose activity change, negative = inhibition, most hits filed as inhibitors. hit rate 0.093% among 390,000. AID 602179; also: potency is read from the fitted curve at half-maximal effect; % is scaled to controls: 0 for no effect and ±100 for the full control effect; nearly all actives have a fitted effect of over 65% in size
Target sequence (O75874 whole entry R132H, stated change not applied): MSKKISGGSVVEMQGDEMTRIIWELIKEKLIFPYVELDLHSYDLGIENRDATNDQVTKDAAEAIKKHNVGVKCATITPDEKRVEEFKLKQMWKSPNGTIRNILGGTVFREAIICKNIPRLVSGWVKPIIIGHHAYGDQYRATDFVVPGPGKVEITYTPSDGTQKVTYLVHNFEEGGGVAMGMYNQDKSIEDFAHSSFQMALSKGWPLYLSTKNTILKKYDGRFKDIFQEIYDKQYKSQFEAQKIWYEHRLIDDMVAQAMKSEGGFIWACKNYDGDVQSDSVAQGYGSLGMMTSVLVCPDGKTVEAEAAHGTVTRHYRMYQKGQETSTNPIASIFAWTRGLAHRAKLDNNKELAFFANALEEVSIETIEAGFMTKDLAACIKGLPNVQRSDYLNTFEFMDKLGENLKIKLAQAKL
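IDH1-R132H (0.5 ug/mL) preincubated 30 min with compound, then NADPH (0.016 mM) and alpha-KG (2 mM) added; 80 min at RT, pH 7.5. Remaining NADPH coupled via diaphorase/resazurin to fluorescence (540/590 nm); concentration-response curves normalized to no-enzyme control.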
FUS suppressor: FUS proteinopathy suppression in yeast; Potency, µM (titrated, usually from 76.6 µM), hits mostly activators; hit rate 0.24% among 390,000; S. cerevisiae FUS-expressing, growth rescue, OD600, 24 h;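 also: potency is read from the fitted curve at half-maximal effect; plate controls were DMSO vehicle for no effect and reference control for full effect; nearly all actives have a fitted effect of over 55% in size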
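Yeast expressing FUS under galactose induction, OD 0.005 in 2% galactose medium; compounds in a dilution series, 24 h at 30C. Growth rescue by absorbance at 600 nm; CP55940 positive control, DMSO negative.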
LDHA inh: blocks human lactate dehydrogenase A. activity change, % (values are at about 110 or 230 µM). P00338. purified LDHA, NADH/diaphorase-resazurin fluorescence; hits give low values. hit rate 0.15% among 480,000; in the data active = activity change below about -30%; inconclusive = mostly about -25% to -30%;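 also: plate controls were DMSO wells for no effect and wells without enzyme for full effect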
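Human LDH5 (2 nM) was incubated with 0.06 mM NADH and 0.2 mM pyruvate for 5 min at room temperature in Tris pH 7.4. Remaining NADH was coupled through diaphorase/resazurin, and resorufin fluorescence was read at 0 and 20 min.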
* hit, by the source's call; i = inactive; ? = inconclusive; nt = no result shown; ! = a repeat was not active; [ ] = remark or other dose. Unless noted, calls follow the shape of the dose curve; as a rule, active = well fitted curve in the direction sought with a large enough effect; inconclusive = small, poorly fitted or top-dose-only effect, or another doubt; inactive = no such curve, though single readings can be large; an effect the other way counts as inactive or inconclusive.

SMILES | TDP-43 yeast inh | Abeta rescue | aSyn yeast inh | IDH1 R132H inh | FUS suppressor | LDHA inh
CCc1ccc(N2C(=O)Cc3c2nc(N)c(C#N)c3N)cc1 | 0% | i | -6% | -2% | 25µM* | 0
COc1ccccc1C1CC(c2cccs2)=Nc2ccccc2S1 (configuration not stated) | 14% | i | 8% | 12% | i | -5
CCOc1cc(/C=C/C(=O)c2ccc(OCC(=O)O)c(OC)c2)cc(Cl)c1O | nt | nt | nt | nt | nt | 14
COc1cccc(NC(=O)CN(C)S(=O)(=O)/C=C/c2ccccc2)c1 | 24% | ? | 4% | -1% | i | 1
CCCn1c(=O)c2ccc(C(=O)NCC(C)C)cc2n2c(SCc3ccc(F)cc3)nnc12 | nt | nt | nt | nt | nt | -34*
Cc1ccc(C(=O)C2CCN(C(=O)c3ccc(C)cc3)CC2)cc1 | 15% | i | -7% | 2% | i | 0
O=C(COC(=O)C12CC3CC(CC(C3)C1)C2)Nc1ccc(OC(F)F)cc1 | 18µM* | ? | nt | 5% | i | 0
O=C(c1cccs1)N1CCN(c2ccc(Cl)cc2)CC1 | ? | i | 9% | 1% | i | 0
O=C(Oc1ccc(Cl)cc1)c1ccc(N2CCOCC2)c([N+](=O)[O-])c1 | -6% | i | 1% | 6% | nt | -1
COc1ccc(CCNc2cc(C)nc3c(-c4ccc(Cl)cc4)cnn23)cc1OC | 18µM* | i | 12% | 4% | ? | 1
COCCn1c(SCCOc2ccc(Cl)cc2)nnc1-c1ccccc1 | nt | nt | nt | nt | nt | -1
Cc1ccc(NC(=O)C(C)c2ccc([N+](=O)[O-])cc2)cc1Cl (configuration not stated) | 11µM* | ? | 2% | -1% | i | -3
CC(C#N)(NC(=O)CSc1ccc2ccccc2n1)C1CC1 (configuration not stated) | nt | nt | nt | nt | nt | 2
O=S(=O)(c1ccccc1)c1nc(-c2ccco2)oc1N1CCCCC1 | 0% | i | 1% | -2% | i | -11
CC1Cc2ccccc2N1C(=O)COC(=O)/C=C/c1ccc(F)cc1 (configuration not stated) | 13% | i | 2% | -9% | i | -2
Cc1snc(SCC(=O)c2ccc([N+](=O)[O-])cc2)c1C#N | 22µM* | i | 2% | -8% | i | -4
Cc1cc(Nc2cccc(C(F)(F)F)c2)nc2ccc(NC(=O)Cc3ccc(Cl)cc3)cc12 | 14µM* | i | nt | -10% | i | 2
CCOC(=O)c1c(CSc2ccc(C)cc2)oc2ccc(O)cc12 | 22µM* | i | -13% | -5% | i | -7
COc1cccc(-n2cnnc2SCc2csc(CC(=O)Nc3ccc(C)cc3)n2)c1 | nt | nt | nt | nt | nt | 7
O=C(Nc1ccccc1Cc1ccccc1)c1ccccc1F | ? | 2.5µM* | -4% | 9% | i | -6
Cc1cccc(C(=O)O/N=C(\c2ccccc2)c2cccnc2)c1 | 13µM* | i | 9% | 2% | i | -9
CCCCc1ccc(NC(=S)NCc2cccc(OC)c2)cc1 | -6%[0.397 µM] | 10µM* | -17% | 0% | i | -2
O=C(Cc1ccc(Cl)cc1)NNC(=S)NC(=O)c1cccs1 | 28µM* | ? | -28% | -12% | i | -7
Cc1[nH]nc(N=CC2=C(O)CC(C)(C)CC2=O)c1-c1ccc(Cl)cc1 | 16µM*! | i | ? | 1% | i | -6
COc1ccc(-c2nc(C#N)c(NCc3ccc4c(c3)OCO4)o2)cc1 | nt | nt | nt | nt | nt | 1
SMILES | TDP-43 yeast inh | Abeta rescue | aSyn yeast inh | IDH1 R132H inh | FUS suppressor | LDHA inh
CC(=O)c1cccc(Nc2nc(-c3ccc(C)cc3)nc3ccccc23)c1 | nt | nt | nt | nt | nt | 1
COc1ccc(C(=S)N2CCCC2)cc1Br | 11µM* | i | 11% | 2% | i | 1
O=C(COC(=O)c1ccccc1O)Nc1ccccc1N1CCCC1=O | nt | nt | nt | nt | nt | -11
CC[N+](CC)(CC)CCOc1ccc(/C=C/c2ccccc2)cc1 | 35µM* | i | 10% | 11% | i | -12
O=C(CN(C1CCCCC1)S(=O)(=O)c1ccc(Br)cc1)N1CCCCCC1 | nt | nt | nt | nt | nt | -7
CCOc1nc(NC2CCCC2)nc(N2CCC(C)CC2)n1 | 18µM* | ? | -15% | 1% | i | 0
Nc1c(C(=O)Nc2cc(Cl)cc(Cl)c2)sc2nc(-c3ccncc3)ccc12 | nt | nt | nt | nt | nt | -32*
COCCNC(=S)N1CCC2CC1c1cc(-c3ccc4c(c3)OCO4)ccc12 (configuration not stated) | 22µM* | ? | 23% | nt | ? | -13
Cc1nn(Cc2ccc(F)cc2)c2sc(C(=O)Nc3ccc(N4CCOCC4)cc3N3CCOCC3)cc12 | 14µM* | i | 10% | -1% | nt | 1
Cc1ccc(NC(=O)/C=C/C(=O)O)c([N+](=O)[O-])c1 | 26% | i | 6% | 1% | i | -2
COC(=O)COc1ccc2c(C)c(-c3ccc(Cl)cc3)c(=O)oc2c1 | nt | nt | nt | nt | nt | -7
N#CCCNC(Cc1ccccc1)C(=O)O (configuration not stated) | nt | nt | nt | nt | nt | 9
COc1cccc(NC(=O)CN(C)C(=O)c2cccnc2Nc2cccc(C(F)(F)F)c2)c1 | ? | i | -51% | 5% | ? | 0
Cc1cc(C)c(S(=O)(=O)NC2CC3CCC2C3)c(C)c1 (configuration not stated) | 13µM* | i | -13% | -3% | i | 0
O=C(NC(=S)Nc1cccc2cccnc12)c1cccs1 | 13% | i | 16µM* | -4% | i | 1
C/C(=N\NC(=S)NCc1ccccc1)c1ccc(C(C)(C)C)cc1 | 25% | ? | 9% | 2% | nt | 4
Oc1ccc(C2(c3cccc(F)c3)CCCCC2)cc1 | nt | nt | nt | nt | nt | -3
Cc1nn2c(=O)cc(CN3CCN(c4ncccn4)CC3)nc2s1 | nt | nt | nt | nt | nt | -6
Cc1ccc(Cl)cc1N1CCN(C(=O)c2ccc3nc(N4CCC(C)CC4)sc3c2)CC1 | 3% | i | nt | -1% | ? | -1
COC(=O)c1cccc(NC(=O)CN2CCN(c3oc(-c4ccco4)nc3C#N)CC2)c1 | nt | nt | nt | nt | nt | -14
O=C(COC(=O)c1cc(-c2ccccc2)nc2ccccc12)NC1CC1 | 35µM* | i | -1%[1.84 µM] | 12% | ? | -4
CCCc1ccc(OCC(=O)O)cc1 | -10% | i | 0% | 5% | i | -3

Bioassay records from PubChem BioAssay.
